Reference: PubChem BioAssay (Tox21)
Unmarked numbers belong to inactive results. Records with an inconclusive call do not appear. A call without a number means that no potency is given here. Calls of active or inactive are those of the source. Unless noted, the call rests on the fitted dose curve.

How the values were obtained:
[1] = Nuclear factor erythroid 2-related factor 2/antioxidant responsive element (Nrf2/ARE) small molecule agonists: qHTS cell viability counter screen in human keratinocytes (AID 1919968; active means well fitted curve in the direction sought with a large enough effect in the repeat runs; an effect the other way counts as inactive or inconclusive; further: nearly all actives have a fitted effect of over 55% in size)
Summary of the method: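 HaCaT ARE reporter line, 1,500 cells/well; 5 h settle, 37 C/5% CO2; cpd in DMSO pinned; 23 h exposure; CellTiter-Fluor, 1 h; fluorescence.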

[2] = Nuclear factor erythroid 2-related factor 2/antioxidant responsive element (Nrf2/ARE) small molecule agonists: luciferase reporter gene qHTS assay in human keratinocytes (AID 1919969); further: nearly all actives have a fitted effect of over 35% in size; further: potency means the concentration at half of the fitted maximal effect
[3] = biological target: Gonadotropin-releasing hormone receptor (Homo sapiens) (UniProt P30968); test: Human gonadotropin-releasing hormone receptor (GnRHR) small molecule agonists, calcium flux assay in GnRHR-HEK293 cells (AID 1920063); further: nearly all actives have a fitted effect of over 35% in size
Summary of the method: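 GnRHR-HEK293, 1500 cells/well, 18 h 37 C/5% CO2; Ca dye 1 h 37 C; cpd pinned (DMSO), agonist mode; kinetic FL 480/540, 3 min, 1 s reads; 15 conc, n=3.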

[4] = biological target: KiSS-1 receptor (Homo sapiens) (UniProt Q969F8); test: Human kisspeptin (KISS1R) small molecule agonists, calcium flux assay in KISS1R-HEK293 cells (AID 1920064; active means well fitted curve in the direction sought with a large enough effect in the repeat runs; an effect the other way counts as inactive or inconclusive)
Summary of the method: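 Stable human KISS1R HEK293 line; 18 h plating, 37 C/5% CO2; calcium dye 1 h 37 C; compound pin transfer; kinetic fluorescence Ex/Em 480/540, 3 min.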

[5] = G protein-coupled receptor (GPCR) small molecule agonists, calcium flux assay: HEK293 wild type cell line counter screen (AID 1920065)
Summary of the method: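 Kinetic fluorescence at Ex/Em 480/540, recorded every second over 3 min, served as the read-out after compound addition. Each compound was tested at 15 concentrations in triplicate on cells pre-loaded with calcium dye for 1 h.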

[6] = p53 small molecule agonists, cell-based qHTS assay with human liver microsomes (AID 1963577);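 further: p53 response element beta-lactamase reporter cells with liver microsomes plus NADPH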
Summary of the method: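 In this qHTS, p53 response-element beta-lactamase cells receive test compound together with a microsome/NADPH activating system (0.5 mg/mL final each) and are incubated 16 h at 37 C before LiveBLAzer fluorescence detection.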

[7] = p53 small molecule agonists, cell-based qHTS assay with rat liver microsomes (AID 1963578)
Summary of the method: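 Agonist mode in p53RE-bla reporter cells, with compounds co-incubated 16 h at 37 C alongside 0.5 mg/mL rat liver microsomes and 0.5 mg/mL NADPH (final), followed by a 2 h LiveBLAzer detection step.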

[8] = p53 small molecule agonists, cell-based qHTS assay with human liver microsomes: qHTS cell viability counter screen (AID 1963579); further: nearly all actives have a fitted effect of over 45% in size
Summary of the method: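 Metabolically activated exposure: compounds, human liver microsomes and NADPH (0.5 mg/mL final apiece) were added to p53RE-bla cells seeded 5 h earlier, left 16 h at 37 C, and then assessed for viability by CellTiter-Glo luminescence.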

[9] = p53 small molecule agonists, cell-based qHTS assay with rat liver microsomes: qHTS cell viability counter screen (AID 1963580); further: nearly all actives have a fitted effect of over 45% in size
Summary of the method: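 In HCT-116 cells carrying a p53 response element-bla reporter, compounds were metabolically activated in situ by rat liver microsomes with NADPH over 16 h. Cell ATP content then served as the cytotoxicity measure.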

[10] = biological target: 5-hydroxytryptamine receptor 2A (Homo sapiens) (UniProt P28223); test: 5-hydroxytryptamine receptor 2A (HTR2A) small molecule antagonists, cell-based qHTS assay (AID 1963586); further: nearly all actives have a fitted effect of over 45% in size
Summary of the method: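 Antagonist-mode intracellular calcium assay: DOI (4 nM) added after 5 min compound pre-incubation at room temperature to dye-loaded HTR2A-CHO cells. Fluorescence followed for 3 min, sampled every second.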

[11] = biological target: 5-hydroxytryptamine receptor 2A (Homo sapiens) (UniProt P28223); test: 5-hydroxytryptamine receptor 2A (HTR2A) small molecule agonists, cell-based qHTS assay (AID 1963587); further: nearly all actives have a fitted effect of over 30% in size
Summary of the method: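 HTR2A-CHO cells, plated 18 h at 37 C/5% CO2, dye-loaded 1 h at 37 C; compounds in DMSO added by pin tool (agonist mode). Intracellular calcium flux read as kinetic fluorescence on FDSS over 2 min at 1 s intervals.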

[12] = biological target: Muscarinic acetylcholine receptor M1 (Homo sapiens) (UniProt P11229); test: Cholinergic receptor muscarinic 1 (CHRM1) small molecule antagonists, cell-based qHTS assay (AID 1963588); further: nearly all actives have a fitted effect of over 40% in size
Summary of the method: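 CHRM1-CHO calcium-flux assay, antagonist mode. Cells were seeded 18 h, dye-loaded 1 h at 37 C and given compound for 5 min at RT, then acetylcholine was added at 50nM. FDSS fluorescence was read 3 min; 15 concentrations, three runs.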

[13] = biological target: Muscarinic acetylcholine receptor M1 (Homo sapiens) (UniProt P11229); test: Cholinergic receptor muscarinic 1 (CHRM1) small molecule agonists, cell-based qHTS assay (AID 1963589); further: nearly all actives have a fitted effect of over 35% in size
Summary of the method: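 Human M1 in stable CHO line; 18 h plating, 1 h dye load 37 C; cpd added (agonist mode); Ca2+ fluorescence kinetic read, 1 s intervals; 15 conc, 3 runs.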

[14] = cAMP Responsive Elements (CRE) small molecule agonists, cell-based qHTS assay (AID 1963590)
Summary of the method: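 HEK 293T CRE-bla, 2,000 cells/well, 18 h preincubation 37 C/5% CO2; cpds (DMSO) pinned, 3 h; LiveBLAzer B/G FRET substrate, 2 h RT.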

[15] = cAMP Responsive Elements (CRE) small molecule antagonists, cell-based qHTS assay (AID 1963591; active means well fitted inhibition curve with a large enough effect in the signal ratio in the repeat runs, not every such curve was filed as active; the % refers to the signal ratio)
Summary of the method: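 Beta-lactamase reporter read by FRET substrate (LiveBLAzer B/G) after 2 h at room temperature. CRE-bla HEK293T cells had received compound plus 0.25 uM (final) NKH477 for 3 h at 37 °C.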

[16] = biological target: Beta-2 adrenergic receptor (Homo sapiens) (UniProt P07550); test: Adrenergic beta2 receptor (ADRB2) small molecule antagonists, cell-based qHTS assay (AID 1963592); further: nearly all actives have a fitted effect of over 50% in size; further: potency means the concentration at half of the fitted maximal effect
Summary of the method: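 Cells (CHO, stable ADRB2 overexpression) incubated 18-20hr at 37C; compounds added from DMSO; agonist mix (1nM isoproterenol, 100uM IBMX, 25uM Ro-20-1724) added; 0.5hr RT; d2-cAMP and anti-cAMP-cryptate added; 1hr RT; 665/615 nm read.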

[17] = biological target: D(2) dopamine receptor (Homo sapiens) (UniProt P14416); test: Dopamine D2 receptor (DRD2) small molecule agonists, cell-based qHTS assay (AID 1963594); further: nearly all actives have a fitted effect of over 35% in size
Summary of the method: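 HEK293 cells stably expressing DRD2 were cultured 24 h at 37 C, then given Ro20-1724 (0.1 mM final) and compounds for 10 min at room temperature. NKH477 (200nM) was then added for 30 min. cAMP was read by HTRF.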

[18] = biological target: D(2) dopamine receptor (Homo sapiens) (UniProt P14416); test: Dopamine D2 receptor (DRD2) small molecule antagonists, cell-based qHTS assay (AID 1963595; active means well fitted inhibition curve with a large enough effect in the signal ratio in the repeat runs, with a control signal flat; the % refers to the signal ratio)
Summary of the method: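 Stable D2 receptor HEK293 line, 24 h after seeding. Compound preincubated 10 min, then quinpirole (12 nM) with forskolin analogue NKH477 (200 nM), 30 min, room temperature. Detection by time-resolved FRET of cAMP.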

[19] = p53 small molecule agonists, cell-based qHTS assay (AID 1963582; active means well fitted activation curve with a large enough effect in the signal ratio in the repeat runs, not every such curve was filed as active; the % refers to the signal ratio)
Summary of the method: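 Reporter line: p53RE-bla. Pre-incubation 5 h, 37 C, 5% CO2; compound (DMSO, pin tool) 16 h, 37 C; B/G FRET substrate 2 h RT; fluorescence intensity read.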

[20] = biological target: Beta-2 adrenergic receptor (Homo sapiens) (UniProt P07550); test: Adrenergic beta2 receptor (ADRB2) small molecule agonists, cell-based qHTS assay (AID 1963593);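 further: CHO cells stably overexpressing human ADRB2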
Summary of the method: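 CHO cells stably over-expressing ADRB2 were plated overnight at 37C, then dosed with compounds plus a stimulation mix containing 100uM IBMX and 25uM Ro-20-1724 for 0.5hr at room temperature. cAMP was measured by HTRF competition, 1hr.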

5-hydroxytryptamine receptor 2A (Homo sapiens), sequence (P28223 whole entry, looked up): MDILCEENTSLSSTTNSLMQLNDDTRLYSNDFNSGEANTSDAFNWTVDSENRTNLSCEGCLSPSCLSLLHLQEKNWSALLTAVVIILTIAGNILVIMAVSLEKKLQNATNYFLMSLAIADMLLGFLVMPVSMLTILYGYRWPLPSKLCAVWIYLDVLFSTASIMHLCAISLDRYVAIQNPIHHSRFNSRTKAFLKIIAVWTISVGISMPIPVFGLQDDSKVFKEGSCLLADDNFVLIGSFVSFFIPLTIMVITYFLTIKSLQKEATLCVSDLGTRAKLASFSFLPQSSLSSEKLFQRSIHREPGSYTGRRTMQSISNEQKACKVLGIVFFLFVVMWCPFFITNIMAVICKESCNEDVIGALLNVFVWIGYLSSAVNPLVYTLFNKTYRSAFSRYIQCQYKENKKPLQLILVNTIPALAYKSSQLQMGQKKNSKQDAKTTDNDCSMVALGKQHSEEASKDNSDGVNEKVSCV
Beta-2 adrenergic receptor (Homo sapiens), sequence (P07550 whole entry, looked up): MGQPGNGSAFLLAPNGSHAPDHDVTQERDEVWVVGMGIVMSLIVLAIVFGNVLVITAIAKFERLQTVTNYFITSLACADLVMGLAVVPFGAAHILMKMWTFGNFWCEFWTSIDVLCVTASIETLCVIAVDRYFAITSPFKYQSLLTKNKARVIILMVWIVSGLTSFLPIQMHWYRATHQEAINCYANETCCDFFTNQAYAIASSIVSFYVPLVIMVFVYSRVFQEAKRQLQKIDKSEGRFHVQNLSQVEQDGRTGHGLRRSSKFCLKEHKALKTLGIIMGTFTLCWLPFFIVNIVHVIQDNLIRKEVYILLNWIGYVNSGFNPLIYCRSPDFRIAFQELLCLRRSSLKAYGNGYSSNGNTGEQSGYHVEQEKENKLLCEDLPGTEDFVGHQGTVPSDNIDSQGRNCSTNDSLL
D(2) dopamine receptor (Homo sapiens), sequence (P14416 whole entry, looked up): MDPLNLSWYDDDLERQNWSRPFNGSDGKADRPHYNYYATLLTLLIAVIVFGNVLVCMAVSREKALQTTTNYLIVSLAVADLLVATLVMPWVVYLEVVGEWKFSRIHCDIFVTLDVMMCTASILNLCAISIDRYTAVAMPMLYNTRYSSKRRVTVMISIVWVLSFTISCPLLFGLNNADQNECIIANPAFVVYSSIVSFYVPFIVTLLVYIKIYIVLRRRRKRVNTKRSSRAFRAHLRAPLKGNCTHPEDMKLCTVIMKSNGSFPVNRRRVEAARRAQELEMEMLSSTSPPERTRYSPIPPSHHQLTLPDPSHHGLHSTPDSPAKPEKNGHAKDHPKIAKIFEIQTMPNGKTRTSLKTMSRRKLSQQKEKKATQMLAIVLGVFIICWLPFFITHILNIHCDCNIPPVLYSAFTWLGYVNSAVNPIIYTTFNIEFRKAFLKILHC
Muscarinic acetylcholine receptor M1 (Homo sapiens), sequence (P11229 whole entry, looked up): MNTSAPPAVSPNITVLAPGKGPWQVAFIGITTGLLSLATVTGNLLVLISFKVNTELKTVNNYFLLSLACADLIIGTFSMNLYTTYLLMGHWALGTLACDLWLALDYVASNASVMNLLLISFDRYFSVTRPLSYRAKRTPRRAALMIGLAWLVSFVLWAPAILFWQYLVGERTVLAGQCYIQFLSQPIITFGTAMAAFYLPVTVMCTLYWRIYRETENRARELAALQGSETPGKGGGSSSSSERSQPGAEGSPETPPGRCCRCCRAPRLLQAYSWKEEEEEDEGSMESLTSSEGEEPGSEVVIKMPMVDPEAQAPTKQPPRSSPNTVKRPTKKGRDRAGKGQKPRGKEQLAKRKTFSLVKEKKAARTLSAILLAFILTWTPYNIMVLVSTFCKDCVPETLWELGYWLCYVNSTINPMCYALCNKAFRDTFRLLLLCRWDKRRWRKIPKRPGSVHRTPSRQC
Gonadotropin-releasing hormone receptor (Homo sapiens), sequence (P30968 whole entry, looked up): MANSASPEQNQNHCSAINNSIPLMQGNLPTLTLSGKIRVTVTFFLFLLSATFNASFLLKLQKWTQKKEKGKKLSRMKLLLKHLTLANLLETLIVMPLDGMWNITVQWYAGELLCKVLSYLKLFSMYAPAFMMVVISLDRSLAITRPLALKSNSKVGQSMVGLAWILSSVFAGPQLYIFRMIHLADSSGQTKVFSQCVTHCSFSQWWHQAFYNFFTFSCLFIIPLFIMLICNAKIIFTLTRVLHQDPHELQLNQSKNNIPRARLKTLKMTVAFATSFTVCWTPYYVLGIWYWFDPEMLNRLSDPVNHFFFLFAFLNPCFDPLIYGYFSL
KiSS-1 receptor (Homo sapiens), sequence (Q969F8 whole entry, looked up): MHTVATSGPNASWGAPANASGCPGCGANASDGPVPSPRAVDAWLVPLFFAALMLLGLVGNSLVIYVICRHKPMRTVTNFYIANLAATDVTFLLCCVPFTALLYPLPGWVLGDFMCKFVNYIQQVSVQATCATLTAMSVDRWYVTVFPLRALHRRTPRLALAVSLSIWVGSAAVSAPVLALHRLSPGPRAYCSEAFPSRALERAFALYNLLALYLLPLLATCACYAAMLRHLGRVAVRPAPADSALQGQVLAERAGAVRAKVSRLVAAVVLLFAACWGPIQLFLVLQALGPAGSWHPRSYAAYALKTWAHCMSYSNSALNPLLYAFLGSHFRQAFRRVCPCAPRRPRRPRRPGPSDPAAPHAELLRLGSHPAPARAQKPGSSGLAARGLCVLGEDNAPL

## COc1ccc(Nc2ccc(OC)cc2)cc1
[1]
  Potency: inactive
[2]
  Potency: 27.8 µM (active)
[3]
  Potency: inactive
[4]
  outcome: inactive
[5]
  outcome: inactive
[6]
  Potency: inactive
[7]
  Potency: inactive
[8]
  Potency: inactive
[9]
  Potency: inactive
[10]
  Potency: inactive
[11]
  Potency: inactive
[12]
  Potency: inactive
[13]
  Potency: inactive
[14]
  Potency: inactive
[15]
  Potency: inactive
[16]
  Potency: inactive
[17]
  Potency: inactive
[18]
  Potency: inactive

## CCC(=O)O[C@]1(C(=O)CCl)[C@@H](C)C[C@H]2[C@@H]3CCC4=CC(=O)C=C[C@]4(C)[C@@]3(F)[C@@H](O)C[C@@]21C
[1]
  Potency: inactive
[2]
  Potency: inactive
[3]
  Potency: inactive
[4]
  outcome: inactive
[5]
  outcome: inactive
[6]
  Potency: inactive
[7]
  Potency: inactive
[8]
  Potency: inactive
[9]
  Potency: inactive
[19]
  Potency: inactive
[17]
  Potency: inactive
[18]
  Potency: inactive

## CC(C(=O)O)c1ccc(C(=O)c2ccccc2)s1 (stereo not drawn)
[1]
  Potency: inactive
[2]
  Potency: inactive
[3]
  Potency: inactive
[4]
  outcome: inactive
[5]
  outcome: inactive
[6]
  Potency: inactive
[7]
  Potency: inactive
[8]
  Potency: inactive
[9]
  Potency: inactive
[10]
  Potency: inactive
[11]
  Potency: inactive
[12]
  Potency: inactive
[13]
  Potency: inactive
[16]
  Potency: inactive
[20]
  Potency: inactive
[17]
  Potency: inactive
[18]
  Potency: inactive

## COC(=O)C(C)(C)C
[1]
  Potency: inactive
[2]
  Potency: inactive
[3]
  Potency: inactive
[4]
  outcome: inactive
[5]
  outcome: inactive
[6]
  Potency: inactive
[7]
  Potency: inactive
[8]
  Potency: inactive
[9]
  Potency: inactive
[10]
  Potency: inactive
[11]
  Potency: inactive
[12]
  Potency: inactive
[13]
  Potency: inactive
[14]
  Potency: inactive
[15]
  Potency: inactive
[16]
  Potency: inactive
[17]
  Potency: inactive
[18]
  Potency: inactive

## CC(=O)OCC(=O)[C@@]1(OC(C)=O)[C@@H](C)C[C@H]2[C@@H]3C[C@H](F)C4=CC(=O)C=C[C@]4(C)[C@@]3(F)[C@@H](O)C[C@@]21C
[1]
  Potency: inactive
[2]
  Potency: inactive
[3]
  Potency: inactive
[4]
  outcome: inactive
[5]
  outcome: inactive
[6]
  Potency: inactive
[7]
  Potency: inactive
[8]
  Potency: inactive
[9]
  Potency: inactive
[19]
  Potency: inactive
[16]
  Potency: inactive
[20]
  Potency: inactive
[17]
  Potency: inactive
[18]
  Potency: inactive

## CN(C)CCCOc1nn(Cc2ccccc2)c2ccccc12
[1]
  Potency: inactive
[2]
  Potency: inactive
[3]
  Potency: inactive
[4]
  outcome: inactive
[5]
  outcome: inactive
[6]
  Potency: inactive
[7]
  Potency: inactive
[8]
  Potency: inactive
[9]
  Potency: inactive
[10]
  Potency: inactive
[11]
  Potency: inactive
[12]
  Potency: inactive
[13]
  Potency: inactive
[14]
  Potency: inactive
[16]
  Potency: 26.6 µM (active)
[17]
  Potency: inactive
[18]
  Potency: inactive

## Nc1cccc(S(=O)(=O)c2cccc(N)c2)c1
[1]
  Potency: inactive
[2]
  Potency: inactive
[3]
  Potency: inactive
[4]
  outcome: inactive
[5]
  outcome: inactive
[6]
  Potency: inactive
[7]
  Potency: inactive
[8]
  Potency: inactive
[9]
  Potency: inactive
[10]
  Potency: inactive
[11]
  Potency: inactive
[12]
  Potency: inactive
[13]
  Potency: inactive
[14]
  Potency: inactive
[16]
  Potency: inactive
[20]
  Potency: inactive
[18]
  Potency: inactive
